# The whole screen tested about 65,000 compounds, of which about 2,100 (3.2%) showed an effect of 50% or more. The median lay at about -52%. The sample as a whole holds a higher share of strong results than the screen did.
# Test system: Plasmodium falciparum
# Test: Screen against P. falciparum Asexual Blood Stage (ABS), at 5uM
# Format: functional, Dd2
# Conditions: tested at 5 uM
row,SMILES,INHIBITION [%]
1,c1ccc(NCc2cnc3n2CCN(C2CCOC2)CC3)nc1 (centres undefined),-124
2,Cc1cccnc1CC(C)Nc1nc(N)nc2c1CCNC2 (centres undefined),-92
3,Cc1cnc(NC(C)Cc2cccnc2)nc1N(C)C (centres undefined),5.71
4,CCc1cnc(N2CCC3(CCN(Cc4cccc(C)c4)C3=O)C2)nc1 (centres undefined),44.1
5,COc1ccc(S(=O)(=O)N2Cc3c(CN(C)C)nn(C)c3C2)cc1,40.7
6,CCc1nc(CCNC(=O)Nc2ccc(C(=O)NC)cc2)cs1,-114
7,Cc1noc(C)c1-c1cccc(C2CCN(S(=O)(=O)N(C)C)CC2)n1,-81.4
8,CC(=O)N1CCc2nc(-c3ccc(F)cc3)nc(NC(C)C)c2CC1,6.79
9,Cn1cc(CNCCOc2ccc(F)c(F)c2)c(-c2cccnc2)n1,54.4
10,Cc1nc(-c2ccccc2)cc(C2CCNCC2)n1,57.8
11,CS(=O)(=O)NCc1cc(=O)n2c(n1)CN(Cc1ccco1)CCC2,-15.8
12,COCCN1CCC(CNC(=O)C2(c3ccccc3)CCC2)C1 (centres undefined),-0.505
13,CN1C(=O)CCC12CCC(NCc1ccsc1)CC2 (centres undefined),-30.4
14,Cn1ccc(CN2CCCC23CCN(Cc2ccccc2F)CC3)n1,0.737
15,O=C1CC[C@H]2CN(Cc3ccc(Cl)s3)CC[C@H]2N1CCc1c[nH]cn1,66.6
16,CCc1noc(C2CCCCN2C(=O)c2ccccc2)n1 (centres undefined),-89.7
17,COc1ccc(CCN2CCCC(CN(C)Cc3ccc(C)o3)C2)cc1 (centres undefined),-45.9
18,COc1ccc(C)cc1NC(=O)Nc1cnc(N2CCCC2)nc1,-26.2
19,COc1ccc(OCc2sc(C3(O)CCCNCC3)nc2C)cc1 (centres undefined),14.8
20,CCN1CCN2CCCN(S(=O)(=O)c3ccc(S(C)(=O)=O)cc3)C2C1=O (centres undefined),20.7
21,COc1cc(N2CCCC3(CCN(c4cccnc4)C3=O)C2)ncn1 (centres undefined),-14.1
22,COCCN(Cc1ccccn1)Cc1sccc1C,-158
23,CC(=O)NCC(=O)N1Cc2nccn2CC(COc2cccnc2)C1 (centres undefined),-98.1

row,SMILES,INHIBITION [%]
1,CC(C)Nc1nc2c(c(N(C)C)n1)CCN(Cc1nccn1C)CC2,54.5
2,Cc1noc(CN(C)CC2CCN(CCO)CC2)n1,-64
3,O=C(NC[C@H]1OC[C@@H](N(CC2CC2)CC2CC2)[C@@H]1O)Nc1ccccc1,64.8
4,O=C(c1sccc1C1CC1)N1CCN(Cc2cscn2)CC1,-52.2
5,O=C(C1CC1)N1CC[C@H](c2nc3ccccc3o2)C1,50.1
6,CC(C)n1nc(CN(C)C)c2c1CN(C(=O)CC1CC1)CC2,-91.2
7,CN(C)[C@@H]1CN(Cc2ccccn2)C[C@H]1c1cn(C)c2ccccc12,52.6
8,CCC(O)(CNCc1ccncc1)c1ccc(Br)cc1 (centres undefined),8.37
9,CNC(=O)c1cccc(CNC(C)c2cc(Cl)ccc2OC)c1 (centres undefined),-5.94
10,COc1ccccc1-c1ncc(CN2C[C@H](O)[C@@H](N3CCCC3)C2)s1,16.5
11,CCOc1ccccc1CNC1CCCN(Cc2noc(C)n2)C1 (centres undefined),48.7
12,COC[C@]1(O)CCN(C2CCN(c3ccc(Cl)cc3)CC2)CC1(C)C,34.4
13,CC(=O)c1cc(CN2CCCCC2c2nc3cc(F)ccc3[nH]2)cs1 (centres undefined),12.3
14,Cc1ccc(CN(CCCN2CCOCC2)Cc2cnc(C)n2C)o1,55.1
15,Cn1cc(NC(=O)N2CCC2c2ccccc2)ccc1=O (centres undefined),54.8
16,OCC1COCCN(Cc2cc(C3CCCCC3)no2)C1 (centres undefined),-122
17,CN1CCN(c2ccc(Br)cc2NC(=O)c2ccco2)CC1,53
18,Cc1nc(C)n(CC2CCCCN2CC(=O)Nc2c(C)n[nH]c2C)n1 (centres undefined),54.2
19,CN(C)C(=O)CC1CC2(CCN(Cc3ccsc3)CC2)c2ccccc21 (centres undefined),14.2
20,CCCN(CCC)c1ncc(S(=O)(=O)c2ccc(OC)cc2)c(N)n1,67.6
21,COCC1Cn2nnc(-c3cnn(C)c3)c2CN1Cc1cccs1 (centres undefined),59.2
22,O=C(CCC(=O)N1CCCC1c1cccs1)N1CCc2sccc2C1 (centres undefined),-117
23,COc1ccccc1S(=O)(=O)N1CCC2(CC1)[C@H](O)C[C@@H]2O,-62.3

row,SMILES,INHIBITION [%]
1,Cc1occc1C(=O)N1CC[C@H]2C[C@@H](c3nnc(C4CC4)o3)O[C@@H]2C1,-11.7
2,CCN(Cc1ccccn1)Cc1cc(Cl)ccc1OC,-28.3
3,CCc1ncc2c(n1)CN(CC(=O)Nc1ccc(Cl)cn1)CC2,59.4
4,COCCN1C[C@@H]2[C@@H](OC)CCN(Cc3ccc(C)o3)[C@@H]2C1,3.04
5,COc1ccc(Cl)cc1CCNC(=O)N(C)CC1CCOC1 (centres undefined),-102
6,Cc1ccc(C(CNCc2ccncc2)N2CCOCC2)s1 (centres undefined),-40.9
7,COc1ccccc1N1CCC(CNS(=O)(=O)c2cccs2)C1 (centres undefined),7.44
8,CN1C(=O)CC[C@@H]2[C@H]1CCN2S(=O)(=O)c1cccs1,47.1
9,COc1ccccc1OC1CN(C(=O)c2ccccc2C(C)=O)C1,-184
10,O=C(C1CCOCC1)N1C[C@H]2CCC[C@@]2(COCc2ccccn2)C1,-15.1
11,Cc1ccc(CN(CCN(C)C)Cc2ncc[nH]2)s1,-73.3
12,Fc1ccc(C(NCc2nnc(-c3ccco3)o2)C2CCC2)cc1 (centres undefined),-32.2
13,CN(C)CC1CSCCCN1C(=O)c1ccc(-c2ccccc2)cc1 (centres undefined),6.37
14,O=C(c1n[nH]c(=O)c2ccccc12)N1CCC(O)(CN2CCOCC2)C1 (centres undefined),-74.2
15,C1CC(c2nnc(CN3CCCC3c3noc(C4CC4)n3)o2)C1 (centres undefined),53.5
16,Clc1ccc(CN(CCN2CCOCC2)Cc2cccnc2)c(Cl)c1,35.4
17,COc1ccc(C)cc1CN(Cc1nc(C)c(C)o1)C1CCN(C)C1 (centres undefined),56.2
18,NC(=O)c1ccc(C2CCCNC2)nc1 (centres undefined),-43.7
19,O=C1CCCN1Cc1ncn2c1CN(C(=O)N1CCCC1)CCC2,-29.5
20,CC(=O)NCCNCc1cn(CCN2CCSCC2)nc1C,-18
21,Cc1cccc(C(C(=O)N(C)Cc2ccon2)N(C)C)c1 (centres undefined),-2.4
22,CN1CCN(S(=O)(=O)c2cccc(F)c2)c2cnccc21,13.2
23,O=C1NC(c2ccccc2)=N[C@@]12CC[C@@H]1CN(Cc3ccccc3)C[C@@H]12,42.6

# From ChEMBL document CHEMBL4513216, “Probing the Open Global Health Chemical Diversity Library for Multistage-Active Starting Points for Next-Generation Antimalarials” (ACS Infect Dis, 2020)
